Screening data: PubChem BioAssay, several laboratories
Tat export inh = inhibitors of E. coli Tat protein transport; E. coli MC4100 TorA-mCherry Tat export, fluorescence; inhibition, % at 10 µM; 340,000 compounds, 0.036% hits; AID 488895;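 active = mean replicate inhibition at least 50% and at least half of replicates individually reaching 50%; inconclusive = only one of the two criteria met; inactive = neither criterion met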;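 note: exported cargo escapes ClpAP degradation while cytoplasmic cargo is degraded and loses fluorescence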
phage Ecoli inh = E. coli growth loss with phage present; 360,000 compounds, 0.26% hits; growth absorbance; AID 651602; inhibition, % at 11.9 µM; in the data active = inhibition above about 11%
E coli growth-1 = reduces bacterial viability in AddAB counter-screen | E. coli V3065 growth, OD600 absorbance, 18 h | inhibition, % at 11.9 µM | 330,000 compounds, 0.27% hits;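 active = inhibition above the campaign's mean inhibition across all tested compounds plus 3 SD, cut at about 9.9% in these data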;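 note: uninfected addAB+ strain grown without phage in ampicillin broth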
AddAB inh = less growth of phage-infected E. coli with AddAB; E. coli expressing H. pylori AddAB, absorbance growth; 330,000 compounds, 0.29% hits; inhibition, % at 11.9 µM; in the data active = inhibition above about 12%
E coli growth-2 = blocks Escherichia coli growth; OD600, 23 h; stronger effect = lower value; OD600 absorbance (concentration not given with the values); 330,000 compounds, 0.21% hits;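 active = OD600 absorbance below the run mean of sample wells minus 3.6 SD, in any replicate, cut at about 0.56 in these data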
AddAB confirm = growth loss of T4-infected E. coli expressing H. pylori AddAB, confirmed. inhibition, % at 11.9 µM. AID 488942. E. coli V3065 expressing H. pylori AddAB, T4 phage, OD; T4 phage with gene 2 nonsense mutations. shares compounds with AddAB inh. 880 compounds, 64% hits;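 active = mean inhibition above a set limit taken from the earlier primary screen, cut at about 13% in these data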;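 note: higher means less bacterial growth since AddAB block lets phage replicate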
RecBCD counter = counter-screen: growth loss of RecBCD+ E. coli with mutant T4 phage; shares compounds with AddAB inh; E. coli V66 + mutant T4 phage, OD growth; inhibition, % at 11.9 µM; 880 compounds, 73% hits;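 active = mean inhibition above the mean of solvent-only control wells plus 3 SD, cut at about 4% in these data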;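 note: optical density read after an 18 h incubation at 37 °C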
bact viab count = counter-screen for AddAB inhibitors: inhibitors of bacterial viability | shares compounds with AddAB inh | absorbance (AddAB counterscreen) | inhibition, % at 11.9 µM | 880 compounds, 35% hits | AID 488956; in the data active = inhibition above about 25%
RecBCD conf = confirmation: growth loss of phage-infected RecBCD+ E. coli (RecBCD inhibitor screen) | 890 compounds, 45% hits | E. coli V66 + T4 2- phage, growth OD | inhibition, % at 11.9 µM | shares compounds with phage Ecoli inh;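 active = mean inhibition over triplicates exceeding the hit threshold derived in the original primary screen, cut at about 11% in these data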
Ecoli viability = inhibits E. coli viability, flagging RecBCD hits as nonselective; shares compounds with phage Ecoli inh; absorbance (OD) growth; inhibition, % at 11.9 µM; 890 compounds, 29% hits; AID 651983; in the data active = inhibition above about 20%;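 note: E. coli strain V66 grown with compound alone and no phage infection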
AddAB phage OD = growth loss of phage-infected AddAB E. coli, RecBCD counter-screen. inhibition, % at 11.9 µM. E. coli expressing H. pylori AddAB + T4 phage, OD growth; gene 2 mutant T4, recBCD-deleted host. 890 compounds, 45% hits. AID 651984. shares compounds with phage Ecoli inh;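 active = mean inhibition above the solvent-only control wells' mean plus 3 SD, cut at about 22% in these data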;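 note: higher means less bacterial growth from phage killing when AddAB is blocked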
Hits are given with their value; . = inactive; ? = inconclusive; / = no result shown. Hits are enriched below; roughly 0.5% of the tested compounds scored in any of these assays.

SMILES	Tat export inh	phage Ecoli inh	E coli growth-1	AddAB inh	E coli growth-2	AddAB confirm	RecBCD counter	bact viab count	RecBCD conf	Ecoli viability	AddAB phage OD
CC(C)(C)C1C=C(C(=O)NCc2nc3ccccc3[nH]2)OC(OCCCCO)C1 (stereo not drawn)	/	/	/	/	.	/	/	/	/	/	/
Cc1ccc(OCc2cc(C(=O)NCc3cn4ccccc4n3)no2)cc1C	.	.	.	.	.	/	/	/	/	/	/
CCCC(=O)NC(c1ccccc1)c1ccc2cccnc2c1O (stereo not drawn)	.	20.5	31.8	23.6	/	25.5	24.7	.	18.1	23.9	29.4
Cc1ccc2occ(C=NNC(=O)c3ccccc3C)c(=O)c2c1	/	/	/	/	.	/	/	/	/	/	/
CC(C)OC(=O)c1ccc(NC(=O)CSc2nc3ncccc3[nH]2)cc1	.	11.0	.	.	.	/	/	/	.	.	.
COC(=O)c1ccc(C23CC4(C2)C(CN(C)C4c2ccccc2)C3c2ccccc2)cc1 (stereo not drawn)	/	/	/	/	.	/	/	/	/	/	/
N#C/C(=C\c1ccc([N+](=O)[O-])o1)c1nc2ccccc2[nH]1	/	13.0	16.6	93.5	.	100.1	16.0	94.3	11.4	.	76.5
C[C@@]12CCCC(O1)C(C(O)c1ccccc1)O2 (stereo partly drawn)	/	/	/	/	.	/	/	/	/	/	/
CC#C[C@]1(O)CCC2C3CCC4=CC(=O)CCC4=C3C(c3ccc(N(C)C)cc3)C[C@@]21C (stereo partly drawn)	/	/	/	/	.	/	/	/	/	/	/
CC(C)C(=O)NC(c1cccc([N+](=O)[O-])c1)c1ccc2cccnc2c1O (stereo not drawn)	.	23.0	22.8	18.2	.	27.0	21.8	.	16.4	20.9	27.6
COc1ccc(NC(=O)Cn2cc(C(=O)c3ccco3)c3ccccc32)cc1	.	18.1	18.4	16.2	.	12.8	13.0	.	.	.	.
CCCc1nnc(NC(=O)c2cn(CC)c3cc(N4CCN(C)CC4)c(F)cc3c2=O)s1	/	43	97	99	0.07	99	91	101	42	72	98
CN1CCN(C(c2ccc(C(F)(F)F)cc2)c2ccc3cccnc3c2O)CC1 (stereo not drawn)	/	16.6	26.6	17.3	/	.	9.7	.	.	.	.
CCn1cc(C(=O)NCc2cccnc2)c(=O)c2cc(F)c(N3CCN(C(=O)c4ccco4)CC3)cc21	.	20.9	93.9	95.3	0.051	97.6	10.4	99.0	12.9	.	102.9
CCCNC(=O)c1ccc2c(=O)c(O)c(-c3cccc(Br)c3)[nH]c2c1	.	20	13	15	.	14	13	.	12	.	.
CCOC(=O)C1C2COc3cc(OC)ccc3C2N2C(=O)N(c3ccc(C)cc3)C(=O)[C@]12C (stereo partly drawn)	/	/	/	/	.	/	/	/	/	/	/
CC(C)C[C@@H]1CN=C(N)N1C[C@@H]1CCCN1C[C@H](C)N1C[C@@H](Cc2ccccc2)N(CCCC2CCCC2)C1=N	.	.	.	.	/	/	/	/	/	/	/
Cc1ccnc2c1ccc1ccccc12	.	.	.	.	.	/	/	/	/	/	/
O=C(NNC(=S)Nc1ccc(Cl)c(Cl)c1)c1ccccn1	.	17	17	14	.	26	17	25	14	.	34
COC(=O)CC=CC(C)C(C=NOCC1OC(c2ccccc2)C=CC1Oc1ccc(OC)cc1)OC (stereo not drawn)	/	/	/	/	.	/	/	/	/	/	/
O=C(Cn1c(CO)nc2ccccc21)Nc1ccc2c(c1)OCCCO2	.	12	14	12	.	.	12	.	.	.	.
CN(C)S(=O)(=O)n1cnc(C2C3C(=O)OCC3C[C@@]23N=CN(Cc2ccccc2)C3=O)c1 (stereo partly drawn)	/	/	/	/	.	/	/	/	/	/	/
[O-][n+]1c2ccccc2[n+]([O-])c2cc(O)ccc21	.	11	40	31	0.4	69	9.8	51	11	.	55
CC(=O)Nc1ccc(C(C)=NNC(=O)c2ccc(COc3ccccc3Cl)o2)cc1	/	/	/	/	.	/	/	/	/	/	/
CCc1cn([C@H]2C[C@H](O)[C@@H](CO)O2)c(=O)[nH]c1=O	.	12	14	19	/	38	11	.	14	.	23
SMILES	Tat export inh	phage Ecoli inh	E coli growth-1	AddAB inh	E coli growth-2	AddAB confirm	RecBCD counter	bact viab count	RecBCD conf	Ecoli viability	AddAB phage OD
O=[N+]([O-])c1ccc(-c2ccn[nH]2)o1	?	98	100	100	0.062	102	100	101	105	106	106
CCN(CC)CCNC(=O)c1cn(CC)c2cc(N3CCN(C)CC3)c(F)cc2c1=O	.	95.8	98.0	100.4	0.0555	99.2	99.8	97.9	65.3	102.2	100.0
CNC[C@H](Cc1ccccc1)NC[C@@H](Cc1cccc2ccccc12)NCCc1ccc(C)cc1	.	.	.	.	/	/	/	/	/	/	/
CCS(=O)(=O)c1ccc(OC)c(N=Nc2ccc(O)c3ncccc23)c1	.	.	.	.	.	/	/	/	/	/	/
CCN1/C(=C/c2ccc3cc(C)ccc3[n+]2CC)Sc2ccccc21	.	14	28	25	0.22	46	14	30	.	.	.
Cc1ccc2nc(-c3ccccc3O)c(Nc3ccc4c(c3)OCCO4)n2c1	.	.	.	.	.	/	/	/	/	/	/
CCCCN(CCCC)C(=O)c1cn(CC)c2cc(N3CCN(C)CC3)c(F)cc2c1=O	71	98	101	102	0.049	104	102	103	100	101	100
CCCCC(=O)NC(c1ccc(N(CC)CC)cc1)c1ccc2cccnc2c1O (stereo not drawn)	.	18.6	16.9	20.1	/	23.6	17.2	.	12.3	.	.
CCn1cc(C(=O)NCCCN(C)C)c(=O)c2cc(F)c(N3CCN(C)CC3)cc21	.	93	99	100	0.051	97	90	101	70	99	101
Nc1ccc(S(=O)(=O)Nc2ccc(Cl)nn2)cc1	.	16	12	20	.	19	11	30	12	.	39
Cc1noc(NS(=O)(=O)c2ccc(NC=CC(=O)c3ccccc3)cc2)c1C	/	/	/	/	.	/	/	/	/	/	/
CCCC(=O)NC(c1ccc(N(C)C)cc1)c1c(O)ccc2ccccc12 (stereo not drawn)	.	.	.	.	.	/	/	/	/	/	/
COC(=O)C(NC(=O)OC1C(=O)c2ccc(OC)cc2OC1c1cccc(C(F)(F)F)c1)C(C)C (stereo not drawn)	/	/	/	/	.	/	/	/	/	/	/
O=c1[nH]c(=O)n(C2C[C@H](O)[C@@H](CO)O2)cc1C(F)(F)F (stereo partly drawn)	.	15	10	14	/	38	12	.	20	.	30
CCn1ccc(=O)c2cc3c(cc21)OCO3	.	.	.	.	.	/	/	/	/	/	/
